Compound activity deposited in PubChem BioAssay by National Center for Advancing Translational Sciences (NCATS).
Compounds with a hit are over-represented: about 0.69% of the library has one in this group of screens.
Tb PFK inh: T. brucei PFK enzyme inhibition; actives 0.17% (n = 330,000); O15648; Potency, µM (titrated, usually from 57.5 µM), for the others: top-dose activity, negative = inhibition, actives largely listed as inhibitors; T. brucei PFK, ADP-Glo luminescence; AID 485367;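 further: potency means the concentration at half of the fitted maximal effect; 0% = uninhibited 1x PFK enzyme wells and -100% = no-enzyme wells; nearly all actives have a fitted effect of over 60% in size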
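1.25 nM PFK with 0.5 mM F6P and 0.1 mM ATP in 0.1 M TEA pH 8.0, 5 mM MgCl2, incubated 45 min at room temperature; ADP measured by ADP-Glo luminescence; compounds titrated up to 57 uM.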
AT treatment: potential ataxia-telangiectasia treatments restoring KAP-1 phosphorylation. F2112 A-T fibroblasts, KAP-1 phosphorylation AlphaLISA; neocarzinostatin DNA damage 30 min before lysis. Potency, µM (doses to about 57.5 µM), without a hit: at the highest dose activation, hits mostly activators. actives 0.19% (n = 320,000). AID 485349; further: potency means the concentration at half of the fitted maximal effect; % of control where 0% means no effect; nearly all actives have a fitted effect of over 45% in size
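hTERT-immortalized A-T patient fibroblasts (F2112), 500 cells/well in OPTI-MEM, 1% FBS, got compounds for 60 min, then NCS for 30 min at 37C. Lysates were then assayed for phospho-KAP-1 by AlphaLISA (anti-pKAP1 donor, anti-KAP1 acceptor beads), 6 hr at 25C.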
PKM2 act: activators of human pyruvate kinase M2. P14618. purified PKM2, Kinase-Glo ATP luminescence, activation; response scale: 0% is enzyme alone, no compound. Potency, µM (titrated, usually from 57.5 µM), inactives show top-dose activation, most hits filed as activators. actives 0.34% (n = 260,000). AID 1631; further: potency means the concentration at half of the fitted maximal effect; on the % scale 0 is the no-effect control and ±100 the full control effect; nearly all actives have a fitted effect of over 55% in size
Target sequence (P14618 whole entry, looked up): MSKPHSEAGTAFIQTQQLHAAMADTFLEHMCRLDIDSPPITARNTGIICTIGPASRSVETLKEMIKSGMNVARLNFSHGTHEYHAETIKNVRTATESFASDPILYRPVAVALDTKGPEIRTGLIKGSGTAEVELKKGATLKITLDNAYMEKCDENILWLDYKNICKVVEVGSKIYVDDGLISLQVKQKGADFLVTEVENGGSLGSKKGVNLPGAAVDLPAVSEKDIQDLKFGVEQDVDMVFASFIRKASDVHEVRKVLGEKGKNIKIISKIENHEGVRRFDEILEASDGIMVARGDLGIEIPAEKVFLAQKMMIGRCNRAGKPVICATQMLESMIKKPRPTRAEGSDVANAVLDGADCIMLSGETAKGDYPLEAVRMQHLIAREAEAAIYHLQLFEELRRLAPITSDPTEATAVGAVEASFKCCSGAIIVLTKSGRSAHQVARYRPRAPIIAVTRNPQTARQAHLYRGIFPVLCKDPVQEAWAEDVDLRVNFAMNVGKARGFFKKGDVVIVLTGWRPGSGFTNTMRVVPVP
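hPK-M2, >95% pure; 0.1 mM ADP / 0.5 mM PEP final; imidazole pH7.2 buffer w/ 7 mM MgCl2, 50 mM KCl; 1 h RT; Kinase-Glo lum. Intermediate enzyme activity for dual inhibitor/activator qHTS.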
TCR activator: activates T cell receptor signaling; primary human leukocytes, anti-CD3, IL-2 HTRF, 48 h; Potency, µM (series often up to 9.22 µM), without a hit: at the top dose activation of IL-2 secretion, hits mostly activators; 330,000 tested, under 10 active; AID 504894; further: % of control where 0% means no effect
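Primary human leukocytes were stimulated with a-CD3 beads plus compounds for 48 hr without co-stimulation; secreted IL-2 was quantified by HTRF using a-IL-2-K (europium cryptate) and a-IL-2-d2, excited at 320nm with acceptor emission read at 665nm.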
IL2 activator: activators of IL-2; IL-2 activation reporter assay, cell-based qHTS; stimulated with anti-CD3/CD4/CD28 beads; in transgenic mouse T cells; activation, % (series mostly up to about 46 µM); actives 0.065% (n = 360,000); AID 652025; in the data active means activation above about 50%; further: 0% is about no effect
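First, unstimulated transgenic mouse T cells were exposed to compound for 60 min. Next, anti-CD3/anti-CD4-coated beads with anti-CD28 were added. Finally, after 18 h at 37 degrees C, EGFP and DsRed were imaged.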
a7 integrin act: activates integrin-mediated alleviation for muscular dystrophy | alpha7betagal myoblasts, beta-gal FDG fluorescence, 48 h | Potency, µM (titrated, usually from 38.3 µM), for inactives: top-dose activation, usual class: activators | actives 0.064% (n = 350,000) | AID 624291;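 further: potency means the concentration at half of the fitted maximal effect; 100% = response of the positive control SU9516; nearly all actives have a fitted effect of over 60% in size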
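alpha7betagal+/- myoblasts (passage 13, 250/well) treated 48 h at 37C with compounds at 1:260 dilution of DMSO stock. Lysed, then beta-galactosidase activity read as FDG fluorescence (ex 480/em 540) after 30 min, with pre-read for autofluorescence.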
Starred values were filed as active, the others as inactive; ? = inconclusive; nt = no result shown; [ ] = remark or other dose. Unless noted, the call rests on the fitted dose curve; in most records, active means well fitted curve in the direction sought with a large enough effect; inconclusive means small, poorly fitted or top-dose-only effect, or another doubt; inactive means no such curve, though single readings can be large; an effect the other way counts as inactive or inconclusive.

SMILES | Tb PFK inh | AT treatment | PKM2 act | TCR activator | IL2 activator | a7 integrin act
CCCCc1nc2c(c3c1C[C@H](C)OC3)CN(S(=O)(=O)c1ccc(Cl)c3nonc13)CC2 | nt | nt | -4.5%[11.5 µM] | nt | nt | nt
CCOC(=O)CC(=O)CSc1nc2ccc(C)cc2cc1C#N | -4.9% | -2.8% | -38.8% | 4.3% | 2.1 | -27.4%
COc1ccccc1N1CCN(C(=O)c2ccc3c(=O)n(Cc4ccco4)c(=S)[nH]c3c2)CC1 | -1.9% | -2.3% | 1.12µM* | -1.4% | -0.5 | -49.2%[7.66 µM]
N=c1c(S(=O)(=O)c2ccc(Cl)cc2)cc2c(=O)n3ccccc3nc2n1Cc1cccnc1 | -0.8% | 21.4% | 0.8% | -1.4% | 151.1* | 35.1%
C=C1C(=O)O[C@@H]2C[C@@H](C)[C@@H]3C=CC(=O)[C@@]3(C)[C@@H](OC(C)=O)[C@H]12 | -17.9% | 9.7% | 11.5% | -3.5% | -0.1 | -40.4%
CCOc1cc(OCC)cc(C(=O)N2CCC[C@@H]2C(=O)N2CCC[C@@H]2C(=O)NCc2ccccc2Cl)c1 | nt | nt | nt | nt | 1.8 | nt
CS(=O)(=O)Nc1ccc(C2=NN(C(=O)c3ccco3)C(c3ccccc3)C2)cc1 (configuration not stated) | -1.1% | -0.9% | 14.1µM* | 0.2%[46.1 µM] | -0.6 | -20.0%
Cc1cc(-c2nnc(SCC(=O)Nc3nccs3)o2)no1 | 0.7% | -2.8% | 15.8µM* | -30.2% | -1.5 | 0.0%
CCCn1[nH]cc(SC)c(=O)c1=O | -8.1% | 6.9% | 0.8% | -2.6% | 51.3* | 8.6%
Cc1onc(-c2ccccc2)c1CNS(=O)(=O)c1cccc(Cl)c1 | 2.1% | 1.3% | 31.6µM* | -3.4% | 0.1 | -22.8%
COc1ccc(CNC(=O)C(C#N)c2nc3ccccc3nc2N2CCN(C)CC2)cc1 (configuration not stated) | 0.3% | -4.7% | ? | 0.7% | 0.5 | 16.8%
COc1cccc(OCCCn2ccnc2)c1 | -0.1% | 3.4% | 7.5%[11.5 µM] | 13.1% | -0.5 | 3.0%
COC(=O)C1=C(C(=O)OC)[C@@H]2Nc3ccccc3[C@@]23C[C@@H](C(=O)OC)N(S(=O)(=O)c2ccc4c(c2)OCCN4C)C3=N1 | nt | nt | 2.1%[11.5 µM] | nt | nt | nt
Cc1nn(C)c(Sc2ccccc2N)c1[N+](=O)[O-] | -20.0% | 2.2% | 11.2µM* | -2.5% | -0.5 | -32.6%
COc1ccccc1C=C1CCc2ccccc2C1=O | nt | nt | nt | nt | -0.1 | nt
COC(=O)CSc1nc2cc(C)ccc2cc1C#N | 6.0% | 1.5% | 1.7% | -7.9% | 103.3* | 6.9%
O=C(CNS(=O)(=O)c1ccc(Br)s1)N1CCCC1 | 1.1% | 8.3% | 3.2% | -4.4% | -1.0 | 2.4%
Fc1ccc(CSc2ncnc3ccccc23)cc1 | -22.8% | 26.2% | 25.1µM* | -0.9% | 0.6 | 20.6%
CN(C)CCNc1ccc2nnn3c4ccc(O)cc4c(=O)c1c23 | nt | nt | nt | -2.8% | -0.7 | -16.6%
Nc1ccc(S(=O)(=O)c2ccc(N)c(N)c2)cc1 | -3.5% | 0.6% | 28.2µM* | 2.0% | 0.8 | 40.0%
COc1ccc(OC(=O)c2ccc3nsnc3c2)cc1 | 5.7% | nt | -4.6% | 3.2% | -3.5 | -15.1%
CCCC/C=C/C(NC(=O)OCc1ccccc1Cl)c1ccccc1 (configuration not stated) | nt | nt | 1.3% | nt | nt | nt
C#CCN1C(=O)S/C(=C\c2ccc(N3CCOCC3)cc2C)C1=O | 5.0% | -7.0% | 1.3% | -4.8% | 202.7* | -6.8%
Cc1ccccc1C[C@H](C(=O)O)N1C(=O)c2ccc(C(=O)O)cc2C1=O | ? | -0.5% | nt | nt | nt | nt
O=C(CSc1nnnn1-c1ccc(O)cc1)Nc1cccc(S(=O)(=O)N2CCCC2)c1 | 1.0% | 1.2% | 5.2% | 9.9% | -0.4 | 9.0%
CCN(CC(=O)NCc1ccc(F)cc1)C(=O)/C=C/c1ccco1 | ? | 1.6% | 12.6µM* | 16.5% | -1.5 | -15.9%
Cc1nn(-c2ccccc2)c(Cl)c1/C=N/NC(=O)CCNc1n[nH]c(=O)[nH]c1=O | -0.4% | 20µM* | 1.8% | -4.2% | 2.1 | 4.2%
